Screening data (PubChem BioAssay)
Rows were chosen to be rich in hits. Some 14% of all compounds tested hit in one or more screens of this group.
Sm TGR inh: S. mansoni TGR enzyme inhibition; AID 485364; actives 3% (n = 360,000); Potency, µM (doses to about 114 µM), for inactives: at the top dose activity change, negative = inhibition, most hits filed as inhibitors; purified TGR, DTNB reduction, TNB absorbance 405 nm; Q962Y6; further: potency means the concentration at half of the fitted maximal effect; nearly all actives have a fitted effect of over 60% in size
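TGR 20 nM + NADPH 100 uM (dispensed conc.), cpd preinc 15 min RT; start with NADPH (500 uM addition) then DTNB (15 mM addition). Kinetic TNB absorbance, 405 nm filter. Four-parameter Hill fit across titration.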
HCMV antiviral: blocks human cytomegalovirus replication. HFF cells, HCMV-luciferase reporter, 72 h; stronger effect = lower value. activity change, negative = inhibition, % at 57.5 µM. actives 4.5% (n = 410,000). AID 1259415; in the data active means activity change below about -60%; inconclusive means no clear call, values can overlap the other calls; inactive means above about -39%
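Two compound doses tested in HFFs infected with HCMV-luciferase, MOI 1 PFU/cell, 72 h at 37C. Lysate luminescence read with OneGlo; data normalized against buffer-only and 10uM Salinomycin inhibitor controls.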
Pf growth 96h: P. falciparum growth inhibition at 96 hour, primary screen for plastid delayed-death inhibitors; Potency, µM (highest dose often 28.7 µM), for the others: at the top dose activity change, negative = inhibition, most hits filed as inhibitors; actives 6.9% (n = 320,000); AID 504834; P. falciparum luciferase reporter growth, 96 h; further: potency means the concentration at half of the fitted maximal effect
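Two parasite generations (96 h, 37 C, 5% CO2) of compound exposure in infected erythrocytes (0.05% parasitemia, 2% hematocrit). Luciferase-reporter P. falciparum; decreased luminescence indicates inhibited growth, aimed at apicoplast-acting delayed death.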
Giardia FBPA inh-1: blocks Giardia fructose-bisphosphate aldolase activity | purified Giardia FBPA | A8B2U2 | actives 0.71% (n = 290,000) | Potency, µM (doses to about 59.6 µM), inactives show at the top dose activity, negative = inhibition, actives largely listed as inhibitors; further: potency means the concentration at half of the fitted maximal effect; nearly all actives have a fitted effect of over 55% in size
Target sequence (A8B2U2 whole entry, looked up): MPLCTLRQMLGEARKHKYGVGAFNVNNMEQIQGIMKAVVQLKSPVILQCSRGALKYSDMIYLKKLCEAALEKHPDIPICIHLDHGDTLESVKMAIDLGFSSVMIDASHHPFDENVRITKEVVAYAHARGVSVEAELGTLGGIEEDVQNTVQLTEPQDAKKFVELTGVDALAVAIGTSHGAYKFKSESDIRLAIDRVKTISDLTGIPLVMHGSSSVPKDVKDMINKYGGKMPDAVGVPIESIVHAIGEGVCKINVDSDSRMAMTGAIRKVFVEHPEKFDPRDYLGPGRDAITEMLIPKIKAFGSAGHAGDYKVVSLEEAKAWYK
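40 nM FBPA preincubated 10 min at RT with compound (up to 57.5 uM final), then substrate plus GAPDH/TPI/NAD/arsenate coupling and diaphorase/resazurin added. Fluorescence read after 20 min at RT, 525/598 nm.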
Pf growth 48h: inhibits P. falciparum growth in the first generation, 48 h. P. falciparum luciferase growth in erythrocytes, 48 h. AID 504832. actives 5.9% (n = 310,000). Potency, µM (doses to about 28.7 µM), inactives show at the highest dose activity change, negative = inhibition, usual class: inhibitors; further: potency means the concentration at half of the fitted maximal effect
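Luminescence readout; reporter = integrated firefly luciferase in P. falciparum. RBC culture at 2% hematocrit, 0.1% parasitemia final, 37 C/5% CO2; decreased signal taken as growth inhibition.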
Giardia growth: Giardia lamblia growth inhibition | shares compounds with Giardia FBPA inh-1 | actives 5% (n = 1,500) | Giardia lamblia trophozoite growth inhibition | Potency, µM (titrated, usually from 57.5 µM), for the others: at the highest dose activity change, negative = inhibition, usual class: inhibitors;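 further: potency means the concentration at half of the fitted maximal effect; trophozoites exposed to compound for 48 h at 37 °C; nearly all actives have a fitted effect of over 70% in size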
Mammal cell tox: mammalian cytotoxicity of Giardia aldolase inhibitor hits. shares compounds with Giardia FBPA inh-1. mammalian cell viability counter-screen, qHTS. Potency, µM (top dose mostly 57.5 µM), without a hit: at the highest dose viability change, negative = toxicity, hits mostly inhibitors. actives 4% (n = 1,500);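 further: Chinese hamster ovary cells used as mammalian cytotoxicity surrogate; viability measured as cellular ATP by luminescence; potency means the concentration at half of the fitted maximal effect; compound exposure lasted 48 h before reading; nearly all actives have a fitted effect of over 60% in size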
Giardia FBPA inh-2: confirmation of Giardia fructose-bisphosphate aldolase inhibitors; shares compounds with Giardia FBPA inh-1; AID 2787; purified Giardia aldolase enzyme activity, qHTS; actives 5% (n = 1,500); Potency, µM (series often up to 57.5 µM), for inactives: at the top dose activity change, negative = inhibition, most hits filed as inhibitors; further: potency means the concentration at half of the fitted maximal effect; nearly all actives have a fitted effect of over 45% in size
Rabbit aldolase: selectivity test for Giardia aldolase inhibitors: rabbit aldolase; shares compounds with Giardia FBPA inh-1; Rabbit muscle FBPA enzyme inhibition, selectivity counter-screen; Potency, µM (series often up to 57.5 µM), for inactives: top-dose activity, negative = inhibition, usual class: inhibitors; actives 4% (n = 1,500); further: potency means the concentration at half of the fitted maximal effect; nearly all actives have a fitted effect of over 60% in size
Target sequence (P00883 whole entry, looked up): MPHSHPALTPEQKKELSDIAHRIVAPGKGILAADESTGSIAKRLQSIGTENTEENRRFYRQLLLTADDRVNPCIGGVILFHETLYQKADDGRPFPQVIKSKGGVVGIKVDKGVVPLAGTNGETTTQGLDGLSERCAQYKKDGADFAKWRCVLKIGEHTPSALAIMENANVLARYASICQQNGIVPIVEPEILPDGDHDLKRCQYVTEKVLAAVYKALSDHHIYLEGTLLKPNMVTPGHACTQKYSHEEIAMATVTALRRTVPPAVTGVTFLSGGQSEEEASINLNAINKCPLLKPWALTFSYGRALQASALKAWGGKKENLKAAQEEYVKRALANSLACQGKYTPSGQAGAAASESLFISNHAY
GAPDH coupling: counter-screen for Giardia aldolase inhibitors: GAPDH coupling enzyme. shares compounds with Giardia FBPA inh-1. Potency, µM (highest dose often 57.5 µM), for the others: at the highest dose activity change, negative = inhibition, usual class: inhibitors. actives 6% (n = 1,500). AID 2795. GAPDH coupling enzyme counterscreen, biochemical, qHTS; further: potency means the concentration at half of the fitted maximal effect; nearly all actives have a fitted effect of over 55% in size
The depositor's hits bear a star; ? = inconclusive; . = no result given; [ ] = dose if it differs, or a comment. Unless noted, the call rests on the fitted dose curve; in most records, active means well fitted curve in the direction sought with a large enough effect; inconclusive means small, poorly fitted or top-dose-only effect, or another doubt; inactive means no such curve, though single readings can be large; an effect the other way counts as inactive or inconclusive. On the % scale 0 is the no-effect control and ±100 the full control effect.

SMILES	Sm TGR inh	HCMV antiviral	Pf growth 96h	Giardia FBPA inh-1	Pf growth 48h	Giardia growth	Mammal cell tox	Giardia FBPA inh-2	Rabbit aldolase	GAPDH coupling
O=C(NCCCl)NNc1c(Cl)cc(Cl)cc1Cl	10%	-9	?	-7%	-30%	.	.	.	.	.
CC(C)c1ccc(NC(=O)c2cccn2-c2nnc(N3CCCCC3)s2)cc1	0%	0	.	.	.	.	.	.	.	.
COC(=O)c1ccc(NC(=O)CC2C(=O)N(c3cccc(C)c3)C(=O)N2Cc2ccco2)cc1 (centres undefined)	-14%	-8	.	.	.	.	.	.	.	.
CCN1C(C)=C(C(=O)OC(C)C)C(c2ccccc2Cl)C(C(=O)O)=C1C(=O)O (centres undefined)	.	.	.	0%	.	.	.	.	.	.
N#Cc1c(NC(=O)CCC(=O)O)sc2c1CCCCC2	-3%[57.1 µM]	-34	?	16µM*	-10%	-6%	10%	-18%	-2%	-9%
CCOC(=O)c1c(NC(=O)/C=C/c2ccc(C)cc2)sc2c1CCCC2	3%	-2	.	.	.	.	.	.	.	.
Cc1nc(NC(=S)NC(=O)c2ccco2)sc1C(=O)N(C)C	-2%	12	6%	10µM*	21%	-5%[38.3 µM]	-14%	-2%	7%	5%
COC(=O)c1ccc(OCc2nn[nH]n2)cc1	-2%	18	5%	32µM*	17%	21%	19%	14%	12%	14%
COc1ccc(/C=N\N2CCN(Cc3ccccc3Cl)CC2)cc1	18%	-15	275%	16µM*	-2%	-12%[10.4 µM]	-11%	-1%	6%	6%
CCOC(=O)N1CCN(C(=O)CCCn2c(=S)[nH]c3ccsc3c2=O)CC1	-1%	-36	?	16µM*	6%	-2%[10.4 µM]	16%	-4%	1%	13%
CCc1nc(SCC(=O)NNC(=O)c2ccc(OC)cc2)c2ccccc2n1	1%[57.1 µM]	20	?	3%	-17%	.	.	.	.	.
O=C(Cc1cccc(NC(=O)C2CCN(C(=O)C3CCC3)CC2)c1)Nc1cccc(C(=O)N2CCCC2)c1	-24%	15	?	.	?	.	.	.	.	.
O=C(N/N=C/c1ccccn1)C(=O)N1CCCCCC1	16%	181	-7%	18µM*	16%	20%	0%	7%	1%	4%
Cc1cccc(OCc2nn[nH]n2)c1C	8%	68	-3%	14µM*	11%	26%	-4%	4%	13%	16%
CCOc1ccc(-c2nnc(SCC(=O)NCc3ccccc3)o2)cc1	-3%	12	.	.	.	.	.	.	.	.
c1ccc(-c2cccc(-c3ccccn3)n2)nc1	13%	-101*	40%	7.9µM*	1.5µM*	?	1.3µM*	20%	7%	1%
C=C(C)CNC(=S)N/N=C/C1=CCC2CC1C2(C)C (centres undefined)	0%	27	?	-10%	?	.	.	.	.	.
CCOC(=O)c1cnc(-c2ccccc2O)nc1Cl	-2%	52	0%	20µM*	33%	?	1%	?	?	?
CS(=O)(=O)c1ccc2nc(NC(=O)CN3CCOCC3)sc2c1	0%	10	-9%	4.5µM*	6%	?	-4%	2%	6%	3%
CN(C)CCCNS(=O)(=O)c1ccc(N2CCN(Cc3ccc4c(c3)OCO4)CC2)c([N+](=O)[O-])c1	-17%	-38	9.3µM*	14µM*	12µM*	-17%	0%	-7%	-1%	14%
CCN1CCN(CC(=O)Nc2cc3c(cc2C(C)=O)OCO3)CC1	-12%	50	11%	13µM*	15%	-1%[10.4 µM]	13%	-2%	3%	9%
COCCCn1c(=O)c2ccccc2n2c(=S)[nH]nc12	7%	-21	-2%	7.1µM*	5%	-21%[38.3 µM]	-5%	7%	-2%	-16%
Cc1ccc(NC(=O)CSc2nc3ccccc3n2CC(=O)N2CCC(C)CC2)cc1C	-8%	-36	.	.	.	.	.	.	.	.
CCOc1ccc(/C(CCC(=O)O)=N/NC(=S)NC(C)C)cc1	-3%	-11	?	16µM*	-24%	-16%	18%	4%	15%	10%
C[C@H]1CN([C@@H](C)CO)C(=O)CCCn2nncc2CO[C@@H]1CN(C)CC1CC1	.	10	.	.	.	.	.	.	.	.
SMILES	Sm TGR inh	HCMV antiviral	Pf growth 96h	Giardia FBPA inh-1	Pf growth 48h	Giardia growth	Mammal cell tox	Giardia FBPA inh-2	Rabbit aldolase	GAPDH coupling
CC1CCN(C(=O)CSc2nc(C(C)C)nc3c2c(=O)n(C)c(=O)n3C)CC1	-17%	8	?	.	?	.	.	.	.	.
COc1ccccc1-c1cc(=O)c2cccc(OC)c2o1	.	.	.	-5%	.	.	.	.	.	.
CC(=O)/C(=N\Nc1ccc(C)cc1)Sc1nncn1C	-13%	14	12%	3.5µM*	-1%	-5%[38.3 µM]	-1%	-2%	-2%	-21%
CCc1ccc(NC(=S)NCC2CCCN2CC)cc1 (centres undefined)	1%	-38	?	-4%	8%	.	.	.	.	.
Nc1cccc2[nH]c(C(F)(F)F)nc12	?	-21	?	20µM*	3%	-22%	?	?	-13%	-24%
N[C@@H](CO)C(=O)NNCc1ccc(O)c(O)c1O	.	.	-16%	5µM*	6%	10%[19.1 µM]	-2%[28.7 µM]	?	?	?
C[C@]12CC[C@@H]3c4cc(O)c(O)cc4CC[C@H]3[C@@H]1CC[C@@H]2O	?	-14	.	16µM*	.	7%	-15%	4µM*	?	-29%
CCC(C)Oc1nc2c(c(=O)n(C)c(=O)n2C)n1C (centres undefined)	5%	6	18%	2%	37%	.	.	.	.	.
Cc1ccc(S(=O)(=O)N2CCCCC2)cc1NC(=O)c1ccc(Cl)nc1	-5%	4	?	.	?	.	.	.	.	.
CCN(CC(=O)Nc1cccc(OC)c1)CC(=O)Nc1ccc(C)cc1Cl	-2%	-4	7%	16µM*	-11%	17%[10.4 µM]	-4%	0%	-1%	7%
O=C(NNC(=O)c1ccccc1[N+](=O)[O-])c1ccccn1	19%	-17	38%	16µM*	?	-15%[10.4 µM]	-16%	-5%	-6%	-14%
O=C1CSC(=S)N1c1ccc(F)cc1	2%	.	19%	6%	-4%	.	.	.	.	.
CSCCC(C(=O)NCc1ccccc1)n1c(-c2ccc3c(c2)CCO3)nc2ccccc21 (centres undefined)	.	-13	.	.	.	.	.	.	.	.
